In PubChem BioAssay AID430 (Sanford-Burnham Center for Chemical Genomics, 2006) one finds cytotoxicity data, which are given here for 94 compounds.

Out of some 63,000 compounds screened, about 1,100 (1.7%) were called active. The sample as a whole holds a higher share of actives than the screen did. Potency and affinity values are given separately. Unmarked numbers belong to inactive results. Rule as the data show it: active = cytotoxicity above about 50%; inactive = the rest.

This assay in a line: cytotoxicity in HPDE-C7 cells, cell-based, fluorescence, HTS (AID 430).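 Also: cells exposed to compound for 48 hours before viability readout; 0% = vehicle and 100% = reference cytotoxic drug.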 The conditions noted are these: HPDE-C7 pancreatic duct cells viability, at 10 µM, stronger effect = higher value.
For the compound `COc1ccccc1NC(=O)Nn1cnnc1`, the cytotoxicity was -17.6%.
For the compound `COc1ccccc1NC(=O)C1=C(C)NC(SCC(=O)c2ccccc2)=C(C#N)C1c1ccco1` (centres undefined), the cytotoxicity was 33.9%.
In the case of `CCn1c(SCC(=O)N(Cc2ccccc2)C2CCS(=O)(=O)C2)nc2ccccc2c1=O` (centres undefined), the cytotoxicity is -7.3%.
With `COc1ccc(-c2cc(C(F)(F)F)nc(SCC(=O)Nc3cc(C)on3)n2)cc1` the figure was -21.7%; with `CC(=Nc1ccccc1)Nc1ccccc1`, -13.5%.
For `COc1ccc(C2C3=C(CC(c4ccco4)CC3=O)Nc3ccccc3N2C(C)=O)cc1` (centres undefined), the cytotoxicity is -12.7%.
The same measure for `CCOc1ccccc1C1CC(=O)NC2=C1C(=O)CC(C)(C)C2` (centres undefined): 9.7%; for `CCOC(=O)c1[nH]c(C)c(C(=O)OCC)c1C`: -6%; for `O=C(Nc1nnc(-c2ccccc2Cl)o1)c1ccc(S(=O)(=O)N2CCCCCC2)cc1`: 53.6% (active).
With `CCOC(=O)CSc1nc(C)cc(=O)[nH]1` the figure was 1.4%.
With `O=C(Nc1ccccc1Cl)c1c(F)c(F)c(F)c(F)c1F`, the cytotoxicity is -8.2%.
On to `COCCOC(=O)c1[nH]c2c(c1C)C(=O)CC(c1ccc(N(C)C)cc1)C2` (centres undefined), for which the cytotoxicity is -10.9%.
For the compound `Nc1c(C(=O)NCCN2CCOCC2)c2nc3ccccc3nc2n1CCc1ccccc1F`, the cytotoxicity is 0.5%.
On to `O=C(Nc1ccc(N2CCOCC2)cc1)c1cnsn1`, for which the cytotoxicity was -19.9%.
With `COC(=O)c1ccc2c(c1)N(Cc1nc(-c3ccc(Cl)cc3)oc1C)C(=O)C1CCCN21` (centres undefined), the cytotoxicity was -1.4%.
The same measure for `N#CC1=C(N)C(C#N)(C#N)[C@H](c2ccoc2)[C@H]2CN(Cc3ccccc3)CC=C12`: 72% (active); for `COc1ccc(OC)c(C2CC(=O)c3c([nH]c(C(=O)OC(C)C)c3C)C2)c1` (centres undefined): 65.9% (active).
For the compound `CC1(C)Cc2c(sc3c2c(=N)n(Cc2ccco2)c(=O)n3Cc2ccc(F)cc2)CO1`, the cytotoxicity is 5.6%.
For the compound `CC(=O)Nc1ccc(S(=O)(=O)N2CCC(c3nc4ccccc4[nH]3)CC2)cc1`, the cytotoxicity is 6.7%.
Take `O=C(Sc1nnnn1C1CCCCC1)c1cccs1`: the cytotoxicity is -11.4%.
In the case of `Cc1ccsc1C1NC(=O)c2ccccc2N1` (centres undefined), the cytotoxicity is -19.5%.
As for `COc1ccc(CNC(=O)c2cnc3scc(C)n3c2=O)cc1`, the cytotoxicity is -6.4%.
The same measure for `CSc1nc(SCC(=O)NCc2ccco2)c2c3c(sc2n1)COC(C)(C)C3`: 51% (active); for `Cc1cccc(N2CCN(C(=O)c3ccncc3)CC2)c1C`: 34.4%.
Regarding `O=C(Nc1nc2ccccc2n1CCN1CCCCC1)c1ccco1`, the cytotoxicity was -1.1%.
In the case of `O=C(Nc1ccccc1C(=O)N1CCCC1)C1CCN(c2ncccn2)CC1`, the cytotoxicity is -9.4%.
As to `COc1ccccc1-c1cc(C(=O)Nc2ccc(F)cc2F)no1`, the cytotoxicity is -11.9%.
Take `CC(=O)CCc1c(C)[nH]c2ccccc2c1=O`: the cytotoxicity is -19.6%.
Turning to `O=C(CCNc1n[nH]c(=O)[nH]c1=O)N1CCOCC1`, the cytotoxicity is -0.4%.
Turning to `CN(C)/C=C1\C(=O)c2ccc(N(C)C)nc2CC1c1ccccc1` (centres undefined), the cytotoxicity is 60.7% (active).
On to `CCOC(=O)c1cnc2c(C(=O)OC)cccc2c1NCCN1CCOCC1`, for which the cytotoxicity is -10.4%.
`COc1ccc(C(=O)N(Cc2nc(-c3ccc(C)cc3)no2)C2CCCCC2)cc1OC`: the cytotoxicity is 9.2%.
As to `Cc1ccc(-c2nnn(CC(=O)N(Cc3cccs3)C(C(=O)NC3CCCC3)c3ccco3)n2)o1` (centres undefined), the cytotoxicity is 80.5% (active).
Regarding `COC(=O)CSc1nnc(-c2ccccc2OC)o1`, the cytotoxicity is -25.6%.
Regarding `O=C(NC1CCCC1)c1cnc2n(c1=O)CCS2`, the cytotoxicity was -10.2%.
The same measure for `COc1ccc2c(C)cc(=O)oc2c1C`: 0.6%; for `Clc1ccccc1CN(Cc1ccccc1)c1ncnc2nc[nH]c12`: 82.7% (active); for `COc1cccc(C(=O)N(CN2CCCC2=O)c2ccccc2OC)c1`: -0.2%.
With `Cc1cc(=O)oc2cc(OCC3CC(c4ccc(N(C)C)cc4)=NO3)ccc12` (centres undefined) the figure was -19%; with `CCOC(=O)CSc1nnc([C@H](CC(C)C)NC(=O)OC(C)(C)C)o1`, 1.4%.
Turning to `O=C(NCc1cccnc1)c1ccc(COc2ccccc2Br)o1`, the cytotoxicity is 13.1%.
For `CCOc1cccc(-c2nnc3sc(-c4ccco4)nn23)c1`, the cytotoxicity is 21.5%.
On to `c1ccc2nc3c(nc2c1)sc1nc2ccccc2n13`, for which the cytotoxicity was -6.8%.
For `CC(C)(C)c1ccc(Cn2nnc3c(=O)[nH]c(C4CCN(C(=O)Cc5cccs5)CC4)nc32)cc1`, the cytotoxicity was 0.2%.
Turning to `CC1=C(C(N)=O)C(c2ccccn2)n2nc(-c3ccccc3Cl)nc2N1` (centres undefined), the cytotoxicity is 13.8%.
On to `CC1(C)CC(=O)C2=C(C1)Oc1ncn(CCCn3ccnc3)c(=N)c1C2c1ccccc1` (centres undefined), for which the cytotoxicity is 5.8%.
For `O=C(Oc1ccccc1C(=O)N1CCOCC1)c1ccc(Br)cc1`, the cytotoxicity was -14.1%.
`O=C1CC(c2ccc(F)cc2)Cc2nc(N3CCN(c4ccccc4)CC3)ncc21` (centres undefined): the cytotoxicity was 4.6%.
With `O=C(CN(C1CC1)S(=O)(=O)c1ccc(S(=O)(=O)N2CCCCCC2)cc1)Nc1ccccc1` the figure was 7.4%.
Regarding `CC(C)(C)C1CCc2nc(NC(=O)Cc3cn4ccsc4n3)sc2C1` (centres undefined), the cytotoxicity is 57.3% (active).
For `Cc1cc2cc(CN(C(=O)C3CC3)C3CCCC3)c3nnnn3c2cc1C`, the cytotoxicity is -22.1%.
For `Cc1ccnc(NS(=O)(=O)c2ccc(NS(=O)(=O)Cc3ccccc3)cc2)n1`, the cytotoxicity was -21.7%.
Turning to `CCOC(=O)c1[nH]c(C)c(C(=O)NC(C)CC)c1C` (centres undefined), the cytotoxicity was 1.4%.
In the case of `CN(C)CCNc1ncnc2c1cnn2-c1ccc(Cl)cc1`, the cytotoxicity was 19.4%.
With `CCOC(=O)CC(=O)CSC1=C(C#N)C(c2ccccc2OC)CC(=O)N1` (centres undefined) the figure was 43.6%.
For the compound `Cc1nc2sc3c(c2c2nnc(SCC(=O)NCc4ccco4)n12)CCCC3`, the cytotoxicity was -3.2%.
`COc1ccc(Br)cc1S(=O)(=O)N(CC(=O)N1CCOCC1)c1ccccc1`: the cytotoxicity is -5.3%.
Turning to `C=CCn1c(SCC(=O)Nc2cccc(C(=O)OC)c2)nnc1C(C)NC(=O)c1cccs1` (centres undefined), the cytotoxicity was -5%.
For the compound `COc1ccc(-c2noc(-c3cc(Cl)ccc3Cl)n2)cc1OC`, the cytotoxicity is -2.3%.
With `O=C(Nc1cc(C(F)(F)F)ccc1N1CCOCC1)c1c(F)c(F)c(F)c(F)c1F`, the cytotoxicity was 51% (active).
For `COc1cc(OC)cc(C(=O)Nc2ccc(-c3nc4ccccc4o3)cc2)c1`, the cytotoxicity is 74.2% (active).
Take `O=C(Nc1ccccn1)c1cccnc1`: the cytotoxicity was 0.9%.
Consider `CC1=C(C(=O)Nc2ccccc2)C(c2ccco2)C(C#N)=C(SCc2ccccc2)N1` (centres undefined), for which the cytotoxicity is 63.1% (active).
Consider `COCCN1Cc2cccc(C(=O)NCc3ccc4c(c3)OCO4)c2C1=O`, for which the cytotoxicity is -2.7%.
Turning to `COc1cccc(C2(O)CCN(C(=O)C3CCC3)CC2)c1`, the cytotoxicity was -6.9%.
With `C1CCc2c(nc3nnnn3c2N2CCOCC2)C1`, the cytotoxicity was -9.2%.
The same measure for `COc1ccc(CN2C(=O)CCC2(C)C(=O)NC2CCCCC2)c(OC)c1` (centres undefined): -3.1%; for `COc1cc(C2CC(=O)c3c([nH]c(C(=O)OCCOC(C)C)c3C)C2)cc(OC)c1OC` (centres undefined): 2.4%; for `Fc1cccc(C2CC(c3cccc(Br)c3)Nc3nnnn32)c1` (centres undefined): -20.3%.
Take `COc1ccccc1C(=O)OCC(=O)Nc1ccc(OC(F)F)cc1`: the cytotoxicity is 5.1%.
Regarding `O=C(Nc1ccc2nc(-c3ccccc3)oc2c1)c1ccco1`, the cytotoxicity was 68.7% (active).
On to `CCN(CC)CCn1c(OC)cc(=O)[nH]c1=O`, for which the cytotoxicity is -2.5%.
For the compound `Cn1c(C(=O)Nc2ccc3c(c2)OCCO3)cc2c(=O)n(C)c3ccccc3c21`, the cytotoxicity was 60% (active).
For the compound `O=C(Nc1ccc2c(c1)oc1ccccc12)c1ccc(Br)o1`, the cytotoxicity was 3.1%.
As to `c1ccc2[nH]c(CSc3nnc(-c4ccncc4)o3)nc2c1`, the cytotoxicity was 3.2%.
In the case of `CSc1nsc(SCc2ccc(F)cc2)n1`, the cytotoxicity was -4.1%.
In the case of `Cc1cccc(Nc2nc(NC(C)C)nc(Oc3ccc(=O)n(C)n3)n2)c1`, the cytotoxicity was -11.3%.
`FC(F)C(F)(F)C(F)(F)C(F)(F)c1cc(-c2ccccc2)n[nH]1`: the cytotoxicity was 83.3% (active).
The same measure for `O=C(c1ccco1)N1CCN(C(=O)c2ccccc2OC(=O)C23CC4CC(CC(C4)C2)C3)CC1`: -9.7%; for `CC1CC(C)CN(C(=O)c2cn(C)c3ccc(S(=O)(=O)N(C)C)cc3c2=O)C1` (centres undefined): 0.8%.
In the case of `N#CC(C#N)=c1ccc2c(c1)N1C3=C(CCCC3)CC3CCCCC31N=2` (centres undefined), the cytotoxicity is 72% (active).
Consider `Cc1ccc(S(=O)(=O)CCc2nnc(NC(=O)c3cnccn3)s2)cc1`, for which the cytotoxicity is -8.2%.
With `COC(=O)c1nc2n(n1)C(c1ccc(OC)c(OC)c1OC)C1=C(CCCC1=O)N2` (centres undefined) the figure was 2.9%; with `CC(=O)c1cccc(S(=O)(=O)N(CCCO)Cc2cc3ccc(C)cc3[nH]c2=O)c1`, -3.7%.
For the compound `CCN(CCNC(=O)c1cccc(N2CCCC2=O)c1)c1ccccc1`, the cytotoxicity is -9.5%.
For the compound `O=C(COc1ccccc1)Nc1nc2ccccc2[nH]1`, the cytotoxicity was -9.3%.
Take `CCc1ccc2[nH]c(=O)c(C(c3nnnn3CCOC)N3CCN(c4ccccc4F)CC3)cc2c1` (centres undefined): the cytotoxicity is -22%.
Consider `O=S(=O)(Nc1ccc2c(c1)OCO2)c1cccs1`, for which the cytotoxicity was 15.6%.
On to `CC1CCN(CCCNC(=O)C2CCN(S(=O)(=O)N3CCCCC3)CC2)CC1`, for which the cytotoxicity is -11.8%.
`CC(C)(C)n1nnnc1C(c1ccc(C#N)cc1)N1CCCC2(CCCCC2)C1` (centres undefined): the cytotoxicity is 2.3%.
Turning to `Cc1ccc(N2C(=O)C(Cl)=C(Nc3c(C)n(C)n(-c4ccccc4)c3=O)C2=O)cc1`, the cytotoxicity was -0.2%.
Consider `Cc1ccc(-c2cc(-c3cccc(F)c3)n[nH]2)c(O)c1`, for which the cytotoxicity is 2.1%.
As to `CC(C)n1c(SCC(N)=O)nc2c1c(=O)n(C)c(=O)n2C`, the cytotoxicity is -8.7%.
For `COc1cccc(C2=NOC(C(=O)NCc3ccccc3)C2)c1` (centres undefined), the cytotoxicity was 61.7% (active).
